Experimental data: PubChem BioAssay (EPA / NIEHS)
Records with an inconclusive call do not appear. Activity calls are given as the source filed them. Rule for the calls: active = hit-call score of the fitted dose curve at least 0.9, where 1 is the maximum; inconclusive = response in the unintended direction; inactive = score below 0.9.

What follows are compounds tested against sheep Cyclooxygenase-1 (Cox1), PTGS1 (gene 443551) (UniProt P05979) (assay: NVS_ENZ_oCOX1: NovaScreen (NVS) Enzymatic Assay for sheep Cyclooxygenase-1 (Cox1) (AID 2283239);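 note: actives reduce cyclooxygenase activity so potencies are for inhibitors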).
sheep Cyclooxygenase-1 (Cox1), PTGS1 (gene 443551), sequence (P05979 whole entry, looked up): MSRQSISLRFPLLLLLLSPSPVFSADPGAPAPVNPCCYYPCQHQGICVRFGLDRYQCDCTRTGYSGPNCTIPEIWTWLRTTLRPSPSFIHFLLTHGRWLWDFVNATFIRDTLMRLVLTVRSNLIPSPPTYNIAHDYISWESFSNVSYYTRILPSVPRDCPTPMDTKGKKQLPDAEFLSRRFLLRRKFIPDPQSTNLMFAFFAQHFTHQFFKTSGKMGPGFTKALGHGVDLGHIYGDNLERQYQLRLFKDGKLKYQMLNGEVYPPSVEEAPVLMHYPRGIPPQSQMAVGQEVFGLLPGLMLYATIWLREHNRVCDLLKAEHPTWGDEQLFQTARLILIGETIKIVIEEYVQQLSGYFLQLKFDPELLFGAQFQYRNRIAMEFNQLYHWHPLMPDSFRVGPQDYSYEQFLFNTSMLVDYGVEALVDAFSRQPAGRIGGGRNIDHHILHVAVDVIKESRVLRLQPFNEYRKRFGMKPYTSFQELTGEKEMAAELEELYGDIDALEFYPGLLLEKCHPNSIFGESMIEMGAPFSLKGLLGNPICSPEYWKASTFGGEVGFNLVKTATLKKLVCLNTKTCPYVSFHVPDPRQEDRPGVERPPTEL
Method in brief: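 Tested in duplicate at 25 uM, then in concentration series if active, against seminal vesicle extract from sheep. Enzyme activity was measured colorimetrically at 0.66 hour and normalised to DMSO.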

How did the outcome turn out when `c1ccc(-c2ccccn2)nc1` was run?
The outcome was “inactive”.

For `CCO[Si](CCCN=C=O)(OCC)OCC`, which outcome is on record?
The outcome was “inactive”.

With `C#CC1(O)CC[C@H]2[C@@H]3CCC4=CCCC[C@@H]4[C@H]3CC[C@@]21C` (stereo partly drawn) as the compound, how does the AC50 read?
Its AC50 is 43.8 µM (active).

Each compound was assayed against human Adenosine A2a Receptor (AdoRA2a), ADORA2A (gene 135) (UniProt P29274) (assay: NVS_GPCR_hAdoRA2a: NovaScreen (NVS) G Protein-Coupled Receptor Assay for human Adenosine A2a Receptor (AdoRA2a) (AID 2283256)).
human Adenosine A2a Receptor (AdoRA2a), ADORA2A (gene 135), sequence (P29274 whole entry, looked up): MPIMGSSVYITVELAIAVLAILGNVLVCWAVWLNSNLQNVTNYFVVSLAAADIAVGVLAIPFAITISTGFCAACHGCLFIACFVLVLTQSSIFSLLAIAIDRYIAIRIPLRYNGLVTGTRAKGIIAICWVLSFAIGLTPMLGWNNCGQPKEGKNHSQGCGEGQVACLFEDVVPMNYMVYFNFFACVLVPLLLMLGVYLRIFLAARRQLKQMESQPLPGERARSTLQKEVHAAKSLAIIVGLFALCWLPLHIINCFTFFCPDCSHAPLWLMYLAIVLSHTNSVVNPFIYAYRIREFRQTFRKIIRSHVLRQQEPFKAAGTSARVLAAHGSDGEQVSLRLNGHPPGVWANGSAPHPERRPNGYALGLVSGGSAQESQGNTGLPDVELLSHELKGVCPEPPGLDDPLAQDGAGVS
Method in brief: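 Radioligand displacement on HEK293-derived membrane protein, cell-free; filter-based scintillation counting 1.5 hours after dosing, loss of signal vs DMSO. Single-point duplicate screen at 25 uM, actives retested in concentration series.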

How did the outcome turn out when `C1=CCCC1` was run?
The outcome was “inactive”.

How did the outcome turn out when `COCc1c(C(C)C)nc(C(C)C)c(/C=C/[C@@H](O)C[C@@H](O)CC(=O)O)c1-c1ccc(F)cc1` was run?
The outcome was “inactive”.

Which outcome does the source give for `CC(C)c1ccc(C=O)cc1` here?
The outcome was “inactive”.

Which outcome does the source give for `O=c1c2ccccc2oc2ccccc12` here?
The outcome was “inactive”.

The compounds below were run against D(1A) dopamine receptor (Homo sapiens) (UniProt P21728) (assay: NVS_GPCR_hDRD1: NovaScreen (NVS) G Protein-Coupled Receptor Assay for human Dopamine Receptor D1 (DRD1) (AID 2283269)).
D(1A) dopamine receptor (Homo sapiens), sequence (P21728 whole entry, looked up): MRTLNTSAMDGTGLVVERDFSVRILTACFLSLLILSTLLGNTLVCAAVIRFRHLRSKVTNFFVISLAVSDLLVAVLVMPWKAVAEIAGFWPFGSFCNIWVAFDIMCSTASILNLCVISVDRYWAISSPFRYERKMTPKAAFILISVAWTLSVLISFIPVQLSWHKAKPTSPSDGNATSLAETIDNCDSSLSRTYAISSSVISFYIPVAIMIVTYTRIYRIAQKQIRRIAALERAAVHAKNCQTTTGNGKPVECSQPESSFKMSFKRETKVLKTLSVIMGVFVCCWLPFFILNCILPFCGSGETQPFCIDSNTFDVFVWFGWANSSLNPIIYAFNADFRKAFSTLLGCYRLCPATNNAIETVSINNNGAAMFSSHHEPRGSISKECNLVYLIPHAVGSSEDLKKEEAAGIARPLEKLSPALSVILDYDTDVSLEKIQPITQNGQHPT
Method in brief: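 Radioligand displacement binding on membranes/protein extracted from HEK293 expressing human D1, cell-free; read 1 h after dosing by filter-based scintillation counting. Primary screen in duplicate at 25 uM, actives followed up in concentration series; signal loss versus DMSO baseline.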

For `C1=CCCC1`, which outcome is on record?
The outcome was “inactive”.

`C#CC1(O)CC[C@H]2[C@@H]3CCC4=CCCC[C@@H]4[C@H]3CC[C@@]21C` (stereo partly drawn) was tested. Which outcome did it give?
The outcome was “inactive”.

`C=CC(=O)OCC(Br)CBr` (stereo not drawn) was tested. Which outcome did it give?
The outcome was “inactive”.

With `CCOc1nc(F)cc2nc(S(=O)(=O)Nc3c(Cl)cccc3C(=O)OC)nn12` as the compound, how does the AC50 read?
Its AC50 is 25 µM (active).

`CCCC(C)CCC(C)=O` (stereo not drawn) was tested. Which outcome did it give?
The outcome was “inactive”.

The compounds below were run against rat Thyrotropin Releasing Hormone Receptor (TRH), Trhr (gene 25570) (UniProt Q01717) (assay: NVS_GPCR_rTRH: NovaScreen (NVS) G Protein-Coupled Receptor Assay for rat Thyrotropin Releasing Hormone Receptor (TRH) (AID 2283329);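 note: hit means lower bound tracer signal versus DMSO baseline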).
rat Thyrotropin Releasing Hormone Receptor (TRH), Trhr (gene 25570), sequence (Q01717 whole entry, looked up): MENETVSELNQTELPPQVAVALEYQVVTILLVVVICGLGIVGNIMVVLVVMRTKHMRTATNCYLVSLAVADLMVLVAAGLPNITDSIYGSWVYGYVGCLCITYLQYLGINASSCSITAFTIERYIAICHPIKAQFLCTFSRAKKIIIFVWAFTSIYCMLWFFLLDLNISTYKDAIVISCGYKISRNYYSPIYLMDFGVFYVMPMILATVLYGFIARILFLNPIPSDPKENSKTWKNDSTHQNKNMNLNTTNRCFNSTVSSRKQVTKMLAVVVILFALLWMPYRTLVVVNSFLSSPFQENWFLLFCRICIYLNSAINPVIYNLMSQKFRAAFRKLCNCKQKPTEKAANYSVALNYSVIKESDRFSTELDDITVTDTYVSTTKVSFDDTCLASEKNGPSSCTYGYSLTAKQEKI
Method in brief: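 Rat forebrain membranes; radioligand displacement at TRH receptor by filter-based scintillation counting, read 4 h after dosing. Duplicate single-point screen at 25 uM, actives rerun in concentration series; loss of signal relative to DMSO.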

`CCCCCCCC/C=C\CCCCCCCC(=O)OCCO` was tested. Which outcome did it give?
Its outcome is “inactive”.

`CC/C=C\C/C=C\C/C=C\CCCCCCCC(=O)O` was tested. Which outcome did it give?
Its outcome is “inactive”.

With `CCOC(=O)Cc1cccc2ccccc12` as the compound, how does the outcome read?
Its outcome is “inactive”.

How did the outcome turn out when `Cc1cc(C)c(C)cc1C` was run?
Its outcome is “inactive”.

With `CCN(CCC#N)c1ccc(N=Nc2c(Cl)cc([N+](=O)[O-])cc2Cl)cc1` as the compound, how does the outcome read?
The outcome was “inactive”.

How did the outcome turn out when `CC(C)(C)c1ccc(N)cc1` was run?
Its outcome is “inactive”.

`NC(=O)N=NC(N)=O` was tested. Which outcome did it give?
Its outcome is “inactive”.

Which outcome does the source give for `CCCCC/C=C\CCC=O` here?
Its outcome is “inactive”.

For `CC=C1CC2C=CC1C2` (stereo not drawn), which outcome is on record?
Its outcome is “inactive”.

For `NC(=O)c1ccccc1O`, which outcome is on record?
The outcome was “inactive”.

`CCCCCc1ccc(Cl)cc1` was tested. Which outcome did it give?
Its outcome is “inactive”.

Which outcome does the source give for `Cc1ccc(C(C)c2ccc(C)c(C)c2)cc1C` here?
Its outcome is “inactive”.

For `CC(C)C1=CC2=CC[C@@H]3[C@](C)(CCC[C@@]3(C)C(=O)O)[C@H]2CC1`, which outcome is on record?
Its outcome is “inactive”.

For `CCCCCCCCCCOS(=O)(=O)O`, which outcome is on record?
Its outcome is “inactive”.

For `C=C1C2CCC(C2)C1(C)C` (stereo not drawn), which outcome is on record?
Its outcome is “inactive”.

`c1c[nH]cn1` was tested. Which outcome did it give?
Its outcome is “inactive”.

`CC(=O)OC(C)C` was tested. Which outcome did it give?
Its outcome is “inactive”.

For `CO[Si](OC)(OC)c1ccccc1`, which outcome is on record?
The outcome was “inactive”.

`CN(C)c1ccc(C(=N)c2ccc(N(C)C)cc2)cc1` was tested. Which outcome did it give?
The outcome was “inactive”.

How did the outcome turn out when `CCO[Si](C)(OCC)OCC` was run?
The outcome was “inactive”.

How did the outcome turn out when `COC(=O)c1c(C)cc(O)c(C)c1O` was run?
The outcome was “inactive”.
